According to the supplement of paper PMC10849652:
About 7,900 targets were measured; listed, in parts, are those with a hit and a random draw of the rest. About 0.6% of all pairs of compound and target were hits. A number with no mark means an inactive call.

Legend:
Assay in all cases: log2 fold change, soluble protein after heating vs DMSO (PISA); higher = thermal stabilisation; K562 cells, 10 uM, 30 min; active = over 0.2 and 3.5 SD of the protein, either way, in both replicates (recomputed)
[1] = compound: C1=CC2=NC=CN=C2C=C1/C=C/3\C(=O)NC(=O)S3
In short: (§1)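 K562 cells (2×10^6 cells/mL) were treated with 10 μM compound for 30 min, and aliquots were heated for 3 min over 48°C-58°C. Pooled aliquots were extracted in PBS with 0.5% NP-40 at 4°C, and the supernatant after 21,000xg for 90 min was measured by TMTpro 16plex LC-MS/MS with channel sums equalised. Reported thermal stability, relative to control samples and from duplicates, is a log2 fold change.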

[2] = compound: C1=CC=C(C=C1)C2=NC(=C(N2)C3=CC=NC=C3)C4=CC(=C(C=C4)Cl)O
In short: as §1

[3] = compound: C#Cc1cccc(Nc2ncnc3cc(OCCOC)c(OCCOC)cc23)c1 [erlotinib]
In short: as §1

[4] = compound: C/C(=N\NC(=O)C1=CC(=CC=C1)S(=O)(=O)N2CCOCC2)/C3=C(C=CC(=C3)Cl)O
In short: as §1

[5] = compound: C1=CC(=C(C=C1Cl)C2=NC3=NC=CN=C3C(=N2)NC4=CC=NC=C4)F
In short: as §1

[6] = compound: C1=CC(=CC=C1C2=NC3=C(N2)C=C(C=C3)C(=O)N)OC4=CC=C(C=C4)Cl
In short: as §1

[7] = compound: C1=CC2=C(C=CC(=C2)/C=C\3/C(=O)NC(=NCC4=CC=CS4)S3)N=C1
In short: as §1

[8] = compound: C1=CC=C2C(=C1)C3=NNC4=CC=CC(=C43)C2=O
In short: as §1

[9] = compound: C1CCN(C1)C(=O)NC2=CC=CC(=C2)NC3=NC=C(C(=N3)NCCC4=CN=CN4)Br
In short: as §1

[10] = compound: C1CN(CCC1(CC2=CC=C(C=C2)Cl)N)C3=NC=NC4=C3C=CN4
In short: as §1

Sequence of UniProt O14526 (O14526 whole entry, looked up): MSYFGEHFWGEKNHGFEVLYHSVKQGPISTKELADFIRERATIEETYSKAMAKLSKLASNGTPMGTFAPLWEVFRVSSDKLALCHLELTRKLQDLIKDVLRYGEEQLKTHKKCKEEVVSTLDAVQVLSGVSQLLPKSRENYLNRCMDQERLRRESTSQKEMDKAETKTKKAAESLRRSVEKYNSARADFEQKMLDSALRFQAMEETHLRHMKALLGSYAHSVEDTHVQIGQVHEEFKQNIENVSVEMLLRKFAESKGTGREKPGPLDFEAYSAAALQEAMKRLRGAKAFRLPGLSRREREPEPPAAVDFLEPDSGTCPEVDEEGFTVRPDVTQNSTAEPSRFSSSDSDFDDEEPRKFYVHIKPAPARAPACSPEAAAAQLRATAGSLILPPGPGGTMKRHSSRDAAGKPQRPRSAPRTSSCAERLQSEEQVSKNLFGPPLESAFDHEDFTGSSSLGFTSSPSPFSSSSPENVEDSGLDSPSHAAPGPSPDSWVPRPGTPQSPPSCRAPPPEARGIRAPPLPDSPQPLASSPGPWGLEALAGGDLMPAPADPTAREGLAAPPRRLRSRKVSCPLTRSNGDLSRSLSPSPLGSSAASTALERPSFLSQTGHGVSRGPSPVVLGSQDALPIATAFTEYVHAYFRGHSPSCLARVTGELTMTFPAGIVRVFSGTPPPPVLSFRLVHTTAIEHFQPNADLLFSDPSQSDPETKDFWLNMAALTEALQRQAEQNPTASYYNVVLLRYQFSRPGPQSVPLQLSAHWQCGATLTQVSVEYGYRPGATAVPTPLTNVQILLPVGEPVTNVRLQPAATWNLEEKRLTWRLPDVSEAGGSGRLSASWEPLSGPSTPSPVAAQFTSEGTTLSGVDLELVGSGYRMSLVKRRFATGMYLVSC
Sequence of UniProt Q13227 (Q13227 whole entry, looked up): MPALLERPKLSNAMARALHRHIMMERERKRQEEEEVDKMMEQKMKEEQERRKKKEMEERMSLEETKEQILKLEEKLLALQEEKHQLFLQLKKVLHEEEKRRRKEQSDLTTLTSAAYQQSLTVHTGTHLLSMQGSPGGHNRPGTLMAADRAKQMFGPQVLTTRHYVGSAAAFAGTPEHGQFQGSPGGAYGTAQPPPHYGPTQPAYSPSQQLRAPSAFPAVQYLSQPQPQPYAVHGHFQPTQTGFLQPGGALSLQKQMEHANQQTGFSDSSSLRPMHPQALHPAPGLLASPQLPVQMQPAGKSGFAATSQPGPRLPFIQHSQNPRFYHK
Sequence of UniProt O43524 (O43524 whole entry, looked up): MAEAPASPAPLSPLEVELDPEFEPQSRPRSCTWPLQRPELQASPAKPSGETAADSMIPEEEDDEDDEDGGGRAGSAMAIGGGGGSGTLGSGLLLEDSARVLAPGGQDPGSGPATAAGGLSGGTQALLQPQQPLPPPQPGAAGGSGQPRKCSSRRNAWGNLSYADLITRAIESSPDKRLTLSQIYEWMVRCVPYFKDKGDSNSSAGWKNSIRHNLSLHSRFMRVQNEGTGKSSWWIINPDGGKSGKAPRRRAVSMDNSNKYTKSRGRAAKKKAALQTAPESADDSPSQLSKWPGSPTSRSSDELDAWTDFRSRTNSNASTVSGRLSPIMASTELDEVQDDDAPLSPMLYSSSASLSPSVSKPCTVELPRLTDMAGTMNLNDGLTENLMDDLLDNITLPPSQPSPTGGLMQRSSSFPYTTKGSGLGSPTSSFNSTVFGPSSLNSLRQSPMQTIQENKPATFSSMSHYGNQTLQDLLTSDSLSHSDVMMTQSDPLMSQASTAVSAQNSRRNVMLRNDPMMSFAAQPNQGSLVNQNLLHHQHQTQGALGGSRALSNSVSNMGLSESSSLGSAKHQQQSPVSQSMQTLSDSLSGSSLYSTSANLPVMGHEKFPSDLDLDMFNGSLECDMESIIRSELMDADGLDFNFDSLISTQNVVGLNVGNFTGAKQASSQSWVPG
Sequence of UniProt Q9HCG7 (Q9HCG7 whole entry, looked up): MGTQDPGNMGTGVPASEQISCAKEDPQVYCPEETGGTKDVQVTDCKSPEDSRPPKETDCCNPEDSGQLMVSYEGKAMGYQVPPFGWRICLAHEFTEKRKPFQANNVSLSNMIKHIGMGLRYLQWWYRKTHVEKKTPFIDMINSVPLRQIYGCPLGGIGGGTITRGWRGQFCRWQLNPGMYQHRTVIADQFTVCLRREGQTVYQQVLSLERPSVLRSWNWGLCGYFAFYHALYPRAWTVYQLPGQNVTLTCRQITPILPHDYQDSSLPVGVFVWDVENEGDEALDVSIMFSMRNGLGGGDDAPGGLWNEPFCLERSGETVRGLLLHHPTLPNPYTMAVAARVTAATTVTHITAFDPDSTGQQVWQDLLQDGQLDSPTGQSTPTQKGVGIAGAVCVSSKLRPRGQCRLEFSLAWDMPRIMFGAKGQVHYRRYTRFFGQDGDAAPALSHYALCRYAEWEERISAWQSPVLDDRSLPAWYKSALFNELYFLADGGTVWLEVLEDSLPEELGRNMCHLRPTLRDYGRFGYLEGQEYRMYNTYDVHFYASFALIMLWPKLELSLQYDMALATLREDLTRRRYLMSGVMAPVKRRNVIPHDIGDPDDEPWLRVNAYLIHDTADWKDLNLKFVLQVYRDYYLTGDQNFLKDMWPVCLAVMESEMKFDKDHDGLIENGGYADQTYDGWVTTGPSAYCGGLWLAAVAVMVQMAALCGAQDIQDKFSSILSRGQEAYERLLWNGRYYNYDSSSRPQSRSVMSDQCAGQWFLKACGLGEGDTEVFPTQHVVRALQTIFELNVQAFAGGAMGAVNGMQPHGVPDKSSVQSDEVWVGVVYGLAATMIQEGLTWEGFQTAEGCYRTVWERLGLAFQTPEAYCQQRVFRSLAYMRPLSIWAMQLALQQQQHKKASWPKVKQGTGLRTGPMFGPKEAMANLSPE
Sequence of UniProt O14893 (O14893 whole entry, looked up): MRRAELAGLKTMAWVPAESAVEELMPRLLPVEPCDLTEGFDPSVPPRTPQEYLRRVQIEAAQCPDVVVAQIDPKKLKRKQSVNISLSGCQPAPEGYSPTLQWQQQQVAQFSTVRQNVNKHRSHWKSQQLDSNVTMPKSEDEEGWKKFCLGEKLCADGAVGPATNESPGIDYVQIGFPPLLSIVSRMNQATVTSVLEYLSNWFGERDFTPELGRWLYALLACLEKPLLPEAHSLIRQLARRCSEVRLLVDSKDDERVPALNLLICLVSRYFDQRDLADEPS
Sequence of UniProt Q6P3S6 (Q6P3S6 whole entry, looked up): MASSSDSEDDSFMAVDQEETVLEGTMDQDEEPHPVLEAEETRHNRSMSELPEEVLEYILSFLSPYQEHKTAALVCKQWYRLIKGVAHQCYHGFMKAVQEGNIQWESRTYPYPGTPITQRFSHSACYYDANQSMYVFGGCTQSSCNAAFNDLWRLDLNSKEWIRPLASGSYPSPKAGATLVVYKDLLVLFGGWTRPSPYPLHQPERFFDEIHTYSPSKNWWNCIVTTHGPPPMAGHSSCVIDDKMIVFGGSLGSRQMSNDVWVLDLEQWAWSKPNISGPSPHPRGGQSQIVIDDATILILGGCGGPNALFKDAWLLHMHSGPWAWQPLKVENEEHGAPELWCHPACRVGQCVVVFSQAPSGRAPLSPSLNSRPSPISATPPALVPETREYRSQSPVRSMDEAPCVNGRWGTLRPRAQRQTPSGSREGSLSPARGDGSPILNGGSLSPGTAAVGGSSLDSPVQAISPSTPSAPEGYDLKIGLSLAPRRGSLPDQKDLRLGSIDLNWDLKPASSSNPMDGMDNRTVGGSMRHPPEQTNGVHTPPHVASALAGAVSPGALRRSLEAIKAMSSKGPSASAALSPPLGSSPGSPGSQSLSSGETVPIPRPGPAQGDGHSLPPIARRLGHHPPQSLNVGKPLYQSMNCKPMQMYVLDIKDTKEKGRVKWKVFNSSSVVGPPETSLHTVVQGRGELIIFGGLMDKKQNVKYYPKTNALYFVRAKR
Sequence of UniProt Q9Y324 (Q9Y324 whole entry, looked up): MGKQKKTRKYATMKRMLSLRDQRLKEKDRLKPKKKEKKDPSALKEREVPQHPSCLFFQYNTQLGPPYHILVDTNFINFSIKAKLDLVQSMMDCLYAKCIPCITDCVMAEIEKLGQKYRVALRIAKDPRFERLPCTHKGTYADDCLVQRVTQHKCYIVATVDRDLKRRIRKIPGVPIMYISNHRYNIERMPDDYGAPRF
Sequence of UniProt Q14956 (Q14956 whole entry, looked up): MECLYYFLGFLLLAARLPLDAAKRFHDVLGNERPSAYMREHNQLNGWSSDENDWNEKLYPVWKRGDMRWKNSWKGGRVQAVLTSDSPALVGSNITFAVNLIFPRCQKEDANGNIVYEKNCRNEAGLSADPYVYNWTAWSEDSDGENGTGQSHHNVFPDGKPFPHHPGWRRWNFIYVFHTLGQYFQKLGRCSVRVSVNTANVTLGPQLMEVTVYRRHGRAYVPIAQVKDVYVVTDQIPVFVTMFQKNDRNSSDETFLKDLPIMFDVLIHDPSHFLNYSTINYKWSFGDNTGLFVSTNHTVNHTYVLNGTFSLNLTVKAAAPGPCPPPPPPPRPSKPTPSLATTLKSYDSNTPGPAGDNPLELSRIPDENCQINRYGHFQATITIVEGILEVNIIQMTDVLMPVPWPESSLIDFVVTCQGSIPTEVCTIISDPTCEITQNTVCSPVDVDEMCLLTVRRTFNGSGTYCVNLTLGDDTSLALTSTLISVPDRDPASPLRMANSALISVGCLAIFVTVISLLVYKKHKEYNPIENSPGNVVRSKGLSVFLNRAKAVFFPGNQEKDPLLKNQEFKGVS
Sequence of UniProt Q70Z53 (Q70Z53 whole entry, looked up): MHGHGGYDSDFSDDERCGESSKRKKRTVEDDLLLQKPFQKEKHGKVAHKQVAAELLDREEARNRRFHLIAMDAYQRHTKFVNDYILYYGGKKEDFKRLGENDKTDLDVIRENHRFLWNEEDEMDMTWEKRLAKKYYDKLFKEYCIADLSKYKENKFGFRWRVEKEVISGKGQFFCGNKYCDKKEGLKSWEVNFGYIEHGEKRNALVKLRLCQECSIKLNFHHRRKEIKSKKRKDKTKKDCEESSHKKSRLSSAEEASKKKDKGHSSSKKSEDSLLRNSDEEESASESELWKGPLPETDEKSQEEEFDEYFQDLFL

Target | log2 fold change [1] | log2 fold change [2] | log2 fold change [3] | log2 fold change [4] | log2 fold change [5] | log2 fold change [6] | log2 fold change [7] | log2 fold change [8] | log2 fold change [9] | log2 fold change [10]
GSE1 (UniProt Q14687) | -0.269 | -0.048 | – | – | – | – | – | – | – | –
GBA2 (UniProt Q9HCG7) | -0.023 | – | 0.063 | 0.095 | 0.04 | 0.01 | 0.033 | 0.028 | 0.034 | 0.104
FOXO3 (UniProt O43524) | – | -0.035 | 0.026 | -0.007 | -0.025 | -0.079 | 0.027 | 0.038 | -0.224 | -0.283
IGF2 isoform 3 (UniProt P01344) | – | – | -0.098 | – | – | 0.028 | – | – | – | –
HSPA8 (UniProt E9PN89) | 0.06 | – | 0.051 | -0.193 | -0.191 | -0.061 | 0.358 | -0.133 | 0.267 | -0.027
GPS2 (UniProt Q13227) | 0.05 | -0.046 | -0.124 | – | 0.066 | -0.046 | – | – | 0.262 | 0.029
GAK (UniProt O14976) | – | 0.639 | 0.64 | -0.78 | -0.133 | -0.821 | 0.527 | 0.955 | 1.08 | -0.265
HSPA2 (UniProt P54652) | 0.058 | -0.095 | 0.623 | -0.047 | – | -0.182 | 0.022 | 0.192 | – | –
HDAC10 (UniProt Q969S8) | 0.066 | 0.045 | 0.065 | -0.067 | – | 0.038 | -0.277 | -0.072 | -0.729 (active) | 0.333
IDH3A isoform 2 (UniProt P50213) | -0.017 | – | 0.132 | -0.572 (active) | – | -0.084 | 0.135 | 0.039 | -0.052 | 0.164
HNRNPUL1 (UniProt M0R247) | – | – | -0.032 | -0.317 | – | -0.513 | 0.545 | -0.419 | 0.471 | 0.051
FAT2 (UniProt Q9NYQ8) | 0.096 | 0 | 0.115 | – | 0.26 | -0.098 | – | – | -0.166 | 0.186
FBXO9 (UniProt Q9UK97) | -0.022 | 0.03 | -0.017 | – | – | 0.137 | – | – | -0.098 | -0.037
H3-3A (UniProt P84243) | -0.1 | – | 0.085 | – | – | -0.035 | – | – | 0.049 | -0.218
GEMIN2 (UniProt O14893) | -0.013 | -0.069 | – | -0.086 | -0.428 (active) | – | 0.057 | -0.042 | – | –
FRA10AC1 isoform 3 (UniProt Q70Z53) | 0.033 | – | -0.02 | 0.053 | -0.059 | -0.12 | -0.305 | -0.154 | -0.067 | 0.126
FCF1 (UniProt Q9Y324) | – | -0.075 | – | – | -0.392 | – | – | – | 0.034 | -0.138
HNRNPK isoform 3 (UniProt P61978) | 0.06 | -0.024 | 0.101 | – | -0.102 | -0.032 | – | – | -0.027 | -0.052
GOLGA8R (UniProt I6L899) | -0.008 | 0.058 | 0.377 | -0.394 | – | -0.019 | 0.078 | -0.049 | -0.097 | 0.302
FIZ1 (UniProt Q96SL8) | – | – | – | – | -0.272 | – | – | – | – | –
GPNMB (UniProt Q14956) | – | – | 0.286 | – | -0.281 | -0.046 | – | – | – | –
FGG (UniProt P02679) | – | -0.05 | – | – | – | – | – | – | – | –
FCHO1 (UniProt O14526) | – | -0.144 | 0.065 | 0.104 | -0.032 | -0.011 | 0.07 | -0.061 | -0.005 | -0.029
GAB2 (UniProt Q9UQC2) | – | -0.294 | -0.035 | 0.149 | -0.033 | 0.231 | -0.04 | -0.196 | -0.29 | 0.012
FBXO42 (UniProt Q6P3S6) | 0.055 | 0.051 | 0.026 | -0.006 | -0.002 | 0.025 | 0.025 | -0.006 | -0.05 | -0.024
HBZ, A0A494C057 | -0.055 | – | 0.141 | – | – | -0.062 | – | – | – | –
